The values that follow come from PubChem BioAssay.

A short description of assay [1]: optical density shifts of acrAB sulA E. coli – strain DRC41, OD650, 48 h, E. coli filamentation inducer project, primary screen (AID 1152).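 Also: E. coli MC1000 strain DRC41 lacking acrAB efflux pump and sulA.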 As to conditions: higher = more signal, called active from +8 up or from −8 down.
Assay [2] is described as follows: probe aLefty1 binding on compound microarray – biochemical, small-molecule microarray, 635/667 nm fluorescence, primary screen (AID 1153).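 Also: score merges spot fluorescence with signal-to-noise ratio from the scanned slide images.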 As to conditions: higher = more signal.
Assay [3] can be described thus: plasmodial surface anion channel blockers, osmotic lysis – cell-based, P. falciparum Indochina, OD700, 1 h, primary screen (AID 1154). As to conditions: P. falciparum Indochina infected RBC osmotic lysis, higher = more signal, called active from +8 up or from −8 down.
Assay [4] is described as follows: plasmodial surface anion channel blockers, osmotic lysis – cell-based, P. falciparum Indochina, OD700, 2 h, primary screen (AID 1155).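 Also: lysis reports solute entry through the parasite surface anion channel PSAC.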 The following applies: P. falciparum Indochina infected erythrocytes, higher = more signal, called active from +8 up or from −8 down.
Assay [5] can be described thus: changes in parasitized red cell lysis, either direction – P. falciparum Indochina, OD700, 3 h, PSAC antagonist project, primary screen (AID 1156). The following applies: P. falciparum-infected erythrocytes, osmotic lysis, higher = more signal, called active from +8 up or from −8 down.
Assay [6] in a line: plasmodial surface anion channel blockers, osmotic lysis – cell-based, P. falciparum Indochina, OD700, 18 h, primary screen (AID 1157). As to conditions: P. falciparum Indochina infected erythrocytes, osmotic lysis OD700, 18 h; higher = more signal, called active from +8 up or from −8 down.
The nature of assay [7]: S6 kinase pathway phospho-S6 level changes – cell-based, A549, cytoblot, luminescence, serum-stimulated, primary screen (AID 1158).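 Also: serum-stimulated A549 lung adenocarcinoma cells; signal is phosphorylated S6 detected by cytoblot immunostaining with HRP secondary.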 The following applies: 5 h, higher = more signal.
Assay [8] concerns the target NADPH oxidase 2 (Homo sapiens) (UniProt P04839). The experiment in a line: compounds shifting NOX2 Amplex Red fluorescence – cell-based, HEK293-NOX2, PMA-stimulated, NOX inhibitor project, primary screen (AID 1159). Also: test concentration not given here. As to conditions: 45 min, higher = more signal, called active from +8 up or from −8 down.
In assay [9] the target is NADPH oxidase 4 (Homo sapiens) (UniProt Q9NPH5). The experiment in a line: compounds shifting NOX4 Amplex Red fluorescence – cell-based, HEK293-NOX4, tetracycline-induced, NOX inhibitor project, primary screen (AID 1160). As to conditions: HEK293-NOX4, Amplex Red H2O2 fluorescence, 45 min; higher = more signal, called active from +8 up or from −8 down.
Chain of NADPH oxidase 4 (Homo sapiens) (Q9NPH5 whole entry, looked up): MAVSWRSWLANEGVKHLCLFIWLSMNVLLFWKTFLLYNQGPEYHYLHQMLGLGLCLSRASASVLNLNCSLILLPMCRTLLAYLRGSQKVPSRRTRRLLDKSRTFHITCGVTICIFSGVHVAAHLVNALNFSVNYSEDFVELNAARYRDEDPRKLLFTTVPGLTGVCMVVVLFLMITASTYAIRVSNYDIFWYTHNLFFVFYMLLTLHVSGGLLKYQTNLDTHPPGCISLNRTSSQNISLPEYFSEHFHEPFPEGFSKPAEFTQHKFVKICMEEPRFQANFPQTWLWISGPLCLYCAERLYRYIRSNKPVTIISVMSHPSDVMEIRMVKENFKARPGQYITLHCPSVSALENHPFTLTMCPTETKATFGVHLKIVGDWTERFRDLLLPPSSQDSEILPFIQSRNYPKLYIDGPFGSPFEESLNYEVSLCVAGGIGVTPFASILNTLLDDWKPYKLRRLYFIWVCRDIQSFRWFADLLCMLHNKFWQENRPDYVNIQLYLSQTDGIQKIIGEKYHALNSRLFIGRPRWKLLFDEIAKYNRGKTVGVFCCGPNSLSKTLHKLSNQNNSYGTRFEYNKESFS
Assay [10] deals with NADPH oxidase 5 (Homo sapiens) (UniProt Q96PH1). Briefly: compounds shifting NOX5 Amplex Red fluorescence – cell-based, HEK293-NOX5, NOX inhibitor project, primary screen (AID 1161). As to conditions: HEK293-NOX5, ionomycin, 45 min, higher = more signal.
Chain of NADPH oxidase 5 (Homo sapiens) (Q96PH1 whole entry, looked up): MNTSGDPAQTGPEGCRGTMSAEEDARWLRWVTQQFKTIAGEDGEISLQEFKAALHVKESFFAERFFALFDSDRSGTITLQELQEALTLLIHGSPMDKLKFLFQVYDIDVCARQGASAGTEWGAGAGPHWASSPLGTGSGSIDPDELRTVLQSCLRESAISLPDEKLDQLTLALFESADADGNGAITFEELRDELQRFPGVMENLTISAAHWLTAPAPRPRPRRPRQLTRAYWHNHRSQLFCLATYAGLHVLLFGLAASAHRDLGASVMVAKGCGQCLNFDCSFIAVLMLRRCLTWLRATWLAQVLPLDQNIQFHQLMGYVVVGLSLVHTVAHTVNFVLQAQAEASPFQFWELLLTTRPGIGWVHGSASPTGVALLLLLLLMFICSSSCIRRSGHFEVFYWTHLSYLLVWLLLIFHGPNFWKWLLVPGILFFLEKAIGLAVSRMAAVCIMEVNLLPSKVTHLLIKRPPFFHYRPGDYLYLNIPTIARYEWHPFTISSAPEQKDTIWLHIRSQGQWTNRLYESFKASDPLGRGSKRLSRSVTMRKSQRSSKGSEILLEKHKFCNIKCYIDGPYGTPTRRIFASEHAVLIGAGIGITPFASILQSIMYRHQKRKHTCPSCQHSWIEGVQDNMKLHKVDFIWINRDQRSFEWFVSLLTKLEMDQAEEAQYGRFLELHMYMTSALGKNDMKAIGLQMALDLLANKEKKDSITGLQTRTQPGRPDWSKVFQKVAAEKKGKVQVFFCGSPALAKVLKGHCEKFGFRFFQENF
The nature of assay [11]: compound effects on lung adenocarcinoma cell viability – A549, calcein-AM fluorescence, 48 h, basal, profiling panel (AID 1162). Also: test concentration not given here. As to conditions: higher = more signal.
Assay [12] in a line: compound effects on differentiated 3T3-L1 adipocyte viability – cell-based, 3T3-L1 adipocytes, calcein-AM fluorescence, 48 h, basal, profiling panel (AID 1163). Also: test concentration not given here. The following applies: 3T3-L1 adipocytes viability, higher = more signal.
A short description of assay [13]: compound effects on hepatocellular carcinoma cell viability – HepG2, calcein-AM fluorescence, 48 h, basal, profiling panel (AID 1164). Also: test concentration not given here. The following applies: higher = more signal.
Assay [14] is described as follows: compound effects on multiple myeloma cell viability – MM1S, calcein-AM fluorescence, 48 h, basal, profiling panel (AID 1165). Also: test concentration not given here. As to conditions: higher = more signal.
A short description of assay [15]: calcein-AM signal in unstimulated myeloma cells – cell-based, calcein-AM fluorescence, 48 h, PK04 Diversity Set, profiling panel (AID 1166).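 Also: cells grown under basal conditions without added stimulus; test concentration not given here.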 As to conditions: RPMI8226 myeloma viability, higher = more signal.
A short description of assay [16]: JC-1 mitochondrial signal, unstimulated HepG2 cells – cell-based, JC-1 fluorescence, 24 h, 100 nL compound, profiling panel (AID 1167). Also: test concentration not given here. The following applies: HepG2 mitochondrial potential, higher = more signal.
The nature of assay [17]: JC-1 mitochondrial signal, unstimulated adipocytes – cell-based, JC-1 fluorescence, 3T3-L1 adipocytes, 24 h, 100 nL compound, profiling panel (AID 1168). Also: test concentration not given here. The following applies: JC-1 mitochondrial fluorescence, higher = more signal, called active from +8 up or from −8 down.
A short description of assay [18]: JC-1 mitochondrial signal, unstimulated myeloma cells – cell-based, JC-1 fluorescence, RPMI8226, 24 h, 100 nL compound, profiling panel (AID 1169). Also: test concentration not given here. As to conditions: JC-1 mitochondrial potential fluorescence, higher = more signal.
Assay [19] can be described thus: JC-1 mitochondrial signal, unstimulated MM1S myeloma – cell-based, JC-1 fluorescence, 24 h, 100 nL compound, profiling panel (AID 1170). Also: test concentration not given here. As to conditions: MM1S mitochondrial potential, higher = more signal.
Assay [20] is described as follows: resazurin metabolic signal in A549 cells – cell-based, resazurin fluorescence, 24 h, PK04 Diversity Set, profiling panel (AID 1171). Also: test concentration not given here. The following applies: A549 viability, higher = more signal, called active from +8 up or from −8 down. A general note: Resazurin is reduced to fluorescent resorufin, in cell work by metabolically active cells.

Active and inactive are the calls of the source.

Chain of NADPH oxidase 2 (Homo sapiens) (P04839 whole entry, looked up): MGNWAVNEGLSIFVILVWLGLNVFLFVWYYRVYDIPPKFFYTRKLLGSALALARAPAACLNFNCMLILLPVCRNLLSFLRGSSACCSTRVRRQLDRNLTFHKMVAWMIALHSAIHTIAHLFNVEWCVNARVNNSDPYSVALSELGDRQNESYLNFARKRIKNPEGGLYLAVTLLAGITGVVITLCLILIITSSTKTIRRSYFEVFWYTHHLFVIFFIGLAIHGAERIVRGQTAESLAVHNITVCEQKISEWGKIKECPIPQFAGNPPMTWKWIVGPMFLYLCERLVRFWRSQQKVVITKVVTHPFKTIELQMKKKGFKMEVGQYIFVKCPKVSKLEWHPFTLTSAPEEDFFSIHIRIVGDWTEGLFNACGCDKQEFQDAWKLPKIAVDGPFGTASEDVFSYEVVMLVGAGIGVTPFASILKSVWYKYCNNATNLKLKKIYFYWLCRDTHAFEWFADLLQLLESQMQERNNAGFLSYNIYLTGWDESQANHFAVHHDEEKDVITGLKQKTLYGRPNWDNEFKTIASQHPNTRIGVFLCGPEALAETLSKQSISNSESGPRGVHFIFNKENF

Consider `COC(=O)C(CC#Cc1ccc2c(c1)[C@]1(C(=O)N2)[C@H](C(=O)Nc2nc3ccccc3s2)[C@H]2C(=O)O[C@H](c3ccccc3)[C@H](c3ccccc3)N2[C@@H]1c1ccccc1OCCO)C(=O)OC`, for which the z-score in assay [1] is -0.839 (inactive); in assay [3] it was 4.9 (inactive); in assay [4], 2.16 (inactive); in assay [5], -0.174 (inactive); in assay [6], 1.69 (inactive); in assay [7] it was -0.333. Besides, the z-score in assay [8] was 1.28 (inactive); in [9] it was 0.252 (inactive); in assay [10] it was 0.774; in assay [11], -0.231; in assay [12] it was 0.728; in assay [13] it was 0.0091. The z-score is -0.426 in assay [14]; -2.6 in assay [15]; -2.7 in assay [16]; -0.502 (inactive) in assay [17]; -1.17 in assay [18]; -1.63 in [19]. The z-score in [20] is -0.367 (inactive). Besides, the composite z-score in assay [2] came to 0.284.
`COCCCNC(=O)[C@]1(CCC(=O)OC(C)(C)C)N=C(c2ccc(OCCCO)cc2)O[C@@H]1c1ccccc1CN=[N+]=[N-]`: the z-score in assay [1] was -0.458 (inactive); in assay [3] it was 26.3 (active); in assay [4], 7.34 (inactive); in assay [5] it was 0.785 (inactive); in assay [6], 1.13 (inactive); in assay [7], -0.0406. The z-score was -0.974 (inactive) in [8]; 0.289 (inactive) in assay [9]; -0.307 in [10]; -0.651 in [11]; -0.579 in assay [12]; -0.421 in [13]. Further, the z-score in assay [14] is -0.658; in assay [15], 0.338; in assay [16], -0.255; in assay [17] it was -0.2 (inactive); in assay [18], -0.315; in assay [19], -0.272. The z-score in assay [20] was 0.743 (inactive). In [2], this compound had a composite z-score of 1.06.
`O=C1C2C=CC(C(O)Cc3ccccc3)N(n3cnnc3)C2C(=O)N1Cc1ccccc1` (stereo not given): the z-score was -1.07 (inactive) in [1]; 1.78 (inactive) in [3]; 1.06 (inactive) in assay [4]; 1.04 (inactive) in assay [5]; 0.587 (inactive) in [6]; -0.309 in assay [7]. In addition, the z-score in assay [8] was -0.112 (inactive); in assay [9], -1.69 (inactive); in [10], -1.36; in [11], -0.182; in assay [12], 0.549; in assay [13], -0.065. The z-score in assay [14] was -0.304; in [15], -1.11; in assay [16], -0.532; in assay [17] it was -0.533 (inactive); in assay [18] it was 0.395; in assay [19], 1.24. The z-score in assay [20] is -1.29 (inactive). The compound also had a composite z-score in assay [2] of 0.333.
In the case of `CN(C)CCCCCCNC(=O)[C@H]1C[C@H]2C(=O)N3CCC[C@H]3C(=O)N2[C@H]1c1ccc(O)cc1`, the z-score in assay [1] was 1.47 (inactive); in assay [3], 0.89 (inactive); in assay [4], 0.326 (inactive); in assay [5], -0.664 (inactive); in assay [6] it was 0.253 (inactive); in assay [7], -0.549. In addition, the z-score is 0.544 (inactive) in assay [8]; -1.28 (inactive) in [9]; -0.0199 in assay [10]; -0.79 in assay [11]; 0.627 in assay [12]; -0.952 in assay [13]. Besides, the z-score in assay [14] was -0.567; in assay [15], -0.554; in assay [16], 0.661; in assay [17] it was 0.597 (inactive); in assay [18] it was 0.262; in assay [19], 0.538. In addition, in [20], the z-score was -0.636 (inactive). This compound also came in with a composite z-score in [2] of 0.0811.
